Six1-Eya2 blk = qHTS Assay for Inhibitors of the Six1/Eya2 Interaction | AlphaScreen GST-Six1/His-Eya2 binding, biochemical; stronger effect = lower value | activity change, % (test concentration not listed) | actives 0.56% (n = 360,000) | Homeobox protein SIX1 (Homo sapiens) + Protein phosphatase EYA2 (Homo sapiens), … | AID 651725, 2012; in the data active = activity change below about -65%; inconclusive = mostly about -30% to -63%; also: % is scaled to controls: 0 for no effect and ±100 for the full control effect
Target sequence (O00167 whole entry, looked up): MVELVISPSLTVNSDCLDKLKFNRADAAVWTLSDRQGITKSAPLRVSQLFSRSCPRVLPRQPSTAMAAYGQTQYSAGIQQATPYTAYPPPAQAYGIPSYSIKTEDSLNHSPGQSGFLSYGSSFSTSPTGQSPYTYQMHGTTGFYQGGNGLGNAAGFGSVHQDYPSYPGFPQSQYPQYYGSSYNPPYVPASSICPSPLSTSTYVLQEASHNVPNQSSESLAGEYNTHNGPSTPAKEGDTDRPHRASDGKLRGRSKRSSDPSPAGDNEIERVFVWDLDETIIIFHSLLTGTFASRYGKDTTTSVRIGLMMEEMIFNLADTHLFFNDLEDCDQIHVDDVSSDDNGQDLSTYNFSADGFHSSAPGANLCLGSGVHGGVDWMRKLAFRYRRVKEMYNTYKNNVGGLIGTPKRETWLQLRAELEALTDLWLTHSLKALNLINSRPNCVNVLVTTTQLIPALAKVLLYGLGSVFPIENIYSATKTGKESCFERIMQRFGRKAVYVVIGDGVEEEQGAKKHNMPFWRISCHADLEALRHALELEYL
Target sequence (Q15475 whole entry, looked up): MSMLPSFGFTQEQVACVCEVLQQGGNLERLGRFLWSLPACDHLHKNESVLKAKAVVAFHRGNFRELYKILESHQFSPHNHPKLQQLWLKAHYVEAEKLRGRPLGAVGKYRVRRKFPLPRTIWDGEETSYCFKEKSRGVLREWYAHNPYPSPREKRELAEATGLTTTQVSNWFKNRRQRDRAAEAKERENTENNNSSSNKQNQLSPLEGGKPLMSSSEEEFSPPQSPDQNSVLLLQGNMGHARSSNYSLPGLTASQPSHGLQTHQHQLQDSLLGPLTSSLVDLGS
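GST-Six1 + His-Eya2 (5X stock: 250/500 nM); Tris pH 8.0, 300 mM NaCl, 0.05% BSA, 0.02% Tween 20; GSH donor/Ni acceptor beads; 1 h 37 °C dark; AlphaScreen readout.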
CtBP-E1A inh = qHTS Assay for Inhibitors of the CtBP/E1A Interaction; AlphaScreen GST-E1A/His-CtBP binding, 1536-well; stronger effect = lower value; actives 0.49% (n = 340,000); activity change, % (no concentration beside the values); in the data active = activity change below about -65%; inconclusive = mostly about -30% to -63%; also: % is scaled to controls: 0 for no effect and ±100 for the full control effect
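AlphaScreen with 125 nM GST-E1A and 125 nM His-CtBP (5X stocks) in Tris pH 8.0, 300 mM NaCl, BSA, Tween 20, TCEP. Compounds preincubated 2 h at 37 deg C, then glutathione donor/nickel acceptor beads added for 1 h at 37 deg C in dark.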
TGFb SMAD3 inh = qHTS for Inhibitors of TGF-b | HepG2 CAGA-GFP TGF-b/SMAD3 reporter, GFP fluorescence, 18 h; TGF-beta stimulated, 500 pg/mL final | Potency, µM (doses to about 46.1 µM), for inactives: at the top dose activity, negative = inhibition, usual class: inhibitors | actives 1.2% (n = 410,000) | AID 588855, 2011; also: potency is read from the fitted curve at half-maximal effect; % is scaled to controls: 0 for no effect and ±100 for the full control effect; nearly all actives have a fitted effect of over 65% in size
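HEPG2 CAGA-GFP reporter cells (1000/well, DMEM with 1% FBS) received compounds, then recombinant TGF-beta at 500 pg/mL final for 18 hours at 37 degrees C. Per-cell GFP summed per well was normalised to unstimulated and stimulated DMSO controls before curve fitting.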
HepG2 tox = qHTS for Inhibitors of TGF-b: Cytotox Counterscreen; HepG2 CAGA-GFP viability, ATP luminescence, 18 h; Potency, µM (top dose mostly 46.1 µM), for inactives: at the top dose activity change, negative = cytotoxicity, most hits filed as cytotoxic; actives 0.76% (n = 410,000); AID 588856, 2011; also: potency is read from the fitted curve at half-maximal effect
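CellTiter-Glo luminescence gave cytotoxicity after 18 hours at 37 degrees C. The cells were HepG2 CAGA-GFP in 1% FBS DMEM, stimulated with 500 pg/mL TGF-beta after compound addition. %Activity was normalised to no-cell wells (complete cell-killing) and DMSO (no toxicity), and curves were fitted and classified.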
ATXN2 expr inh = Primary qHTS for Inhibitors of ATXN expression; HEK-293 ATXN2-luciferase reporter, luminescence, 24 h; actives 0.72% (n = 360,000); AID 1745845, 2022; Potency, µM (doses to about 57 µM), for the others: at the top dose activity change, negative = inhibition, hits mostly inhibitors; also: potency is read from the fitted curve at half-maximal effect; % is scaled to controls: 0 for no effect and ±100 for the full control effect; nearly all actives have a fitted effect of over 55% in size
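qHTS (up to 57 uM final) was run with 24 h compound exposure of reporter cells at 37 °C. Each well was multiplexed: SteadyGlo luminescence measured ATXN2-luciferase expression after a fluorogenic Gly-Phe-AFC viability readout (25 uM final).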
ATXN viability = Viability Counterscreen for Primary qHTS for Inhibitors of ATXN expression. Potency, µM (titrated, usually from 56.7 µM), actives largely listed as cytotoxic. actives 0.49% (n = 400,000). S2 cells (HEK-293 line with an ATXN2-luciferase reporter) viability, CellTiter-Fluor protease fluorescence, 24 h; also: potency is read from the fitted curve at half-maximal effect; nearly all actives have a fitted effect of over 40% in size
An asterisk follows results filed as active; i = inactive; ? = inconclusive; · = no result given; ! = not active in a repeat. In the library only some 2.8% were active in any assay of this set; here they are far more common. Unless noted, calls follow the shape of the dose curve; as a rule, active = well fitted curve in the direction sought with a large enough effect; inconclusive = small, poorly fitted or top-dose-only effect, or another doubt; inactive = no such curve, though single readings can be large; an effect the other way counts as inactive or inconclusive.

SMILES | Six1-Eya2 blk | CtBP-E1A inh | TGFb SMAD3 inh | HepG2 tox | ATXN2 expr inh | ATXN viability
CCOc1cccc(CNc2ccc(O)cc2)c1OCc1ccccc1Cl | -24 | ? | 13µM* | 16µM*! | 11µM*! | 13µM*!
CCN(CC)CC(=O)Oc1ccc(NC(C)=O)cc1 | · | · | · | · | 14% | i
CCC1CCC(C(=O)NC(C(=O)NCCN(CC(C)C)CC(C)C)C(C)C)CC1 (stereo not drawn) | · | · | -3% | 9% | 9% | i
CCOC(=O)C1CCCN(c2nc3c(S(=O)(=O)c4ccc(Br)cc4)nnn3c3ccsc23)C1 (stereo not drawn) | · | · | 1% | -41% | · | ·
COc1ccc(/C=C/C(=O)c2cc(F)ccc2OC(=O)c2ccccc2OC)cc1OC | -4 | 21 | 11µM* | -74% | ? | ?
CCC[N+](C)(C)c1ccc(/C=C/c2ccnc3ccccc23)cc1 | · | · | 2µM* | -50% | · | ·
Cc1cc(/C=N/n2c(COc3ccccc3)nc3ccccc3c2=O)c(O)c([N+](=O)[O-])c1 | -88* | -80* | 16µM* | -19% | ? | ?
CCCCN(CC)CCNC(=O)c1ccc2c(Cl)c3c(nc2c1)CCC3 | -19 | -1 | 12% | -39% | -35% | i
Cc1cc(C)c(OCCNC(=O)c2ccccc2Sc2ccccc2C#N)c(C)c1 | -2 | -7 | -25% | -28% | -22% | i
c1ccc(-c2nn[nH]n2)nc1 | -87* | -72* | -3% | 4% | 2% | i
Cn1c(=O)oc2cc(S(=O)(=O)Nc3ccc(F)cc3)ccc21 | -1 | 1 | 8% | 4µM* | -4% | i
O=C(C=Cc1ccccc1)c1cccs1 | 0 | 0 | 11µM* | -63% | 26% | ?
CC1CCN(CCCNC(=O)c2cc3c(s2)-c2ccccc2OC3)CC1 | 11 | 4 | ? | -65% | ? | i
Cc1noc(/C=C/c2cccs2)c1S(=O)(=O)N1CCC(C(=O)Nc2ccc(F)c(Cl)c2)CC1 | · | · | 6.3µM* | -24% | · | ·
Cc1ccc(C)n1-c1nnc(N2CCCC(C(=O)Nc3ccc(C(C)C)cc3)C2)s1 (stereo not drawn) | · | · | 7.9µM* | -50% | -11% | i
CCc1cc2c(=O)[nH]c(N3CCCC3)nc2s1 | 7 | -14 | 37% | 7% | 20% | i
COc1ccc(N2C(=O)CC(Sc3nc4ccccc4s3)C2=O)cc1OC (stereo not drawn) | 5 | · | -3% | -30% | · | 32µM*
CCc1cc(C(=O)NNC(=O)CCl)sc1C | 5 | · | 1% | -31% | · | 28µM*
CC(=C\c1ccccc1)/C=C1/SC(=S)N(CCCC(=O)O)C1=O | -14 | 12 | 2% | -22% | ? | i
COc1ccc(C(=O)N/N=C/c2cc(Br)ccc2O)cc1OC | -68* | -91* | -8% | -19% | 1.4µM* | i
CCN1CCC(N[C@H]2C[C@@H](C(=O)NC)N(Cc3cccc4ccccc34)C2)CC1 | · | · | · | · | · | i
C=C[C@@H]1c2cc(C)ccc2N(S(=O)(=O)c2ccc(C)cc2)[C@H](c2ccc(C(C)(F)F)cc2)C1(C#N)C#N | · | · | -12% | -6% | · | ·
Cc1cc(Nc2cc(NC(=O)c3c(Cl)cccc3Cl)ccn2)nc(N)n1 | · | · | · | · | 7.7µM* | ·
C=C(CC[C@]12OC(C(=O)O)C(O)(C(=O)O)C(C(=O)O)(O1)C(OC(=O)/C=C/[C@@H](C)C[C@@H](C)CC)C2O)[C@@H](OC(C)=O)[C@H](C)Cc1ccccc1 (stereo partly drawn) | · | · | 4% | 8% | · | ·
CCOC(=O)N1CCN(c2nc(CN3CCCCC3CCO)nc3c(C)cccc23)CC1 (stereo not drawn) | · | · | · | · | · | i
SMILES | Six1-Eya2 blk | CtBP-E1A inh | TGFb SMAD3 inh | HepG2 tox | ATXN2 expr inh | ATXN viability
c1ccc(CNc2nc(NCCOc3ccccc3)c3sccc3n2)cc1 | -2 | -4 | ? | 11µM* | 28µM* | ·
CCOC(=O)c1c(C)nn(-c2ccc(NC(=O)c3c(C)noc3C)cc2)c1C | 7 | 2 | 3% | -3% | ? | i
CC(C)c1nnc(NC(=O)c2nc(S(=O)(=O)Cc3ccc(F)cc3)ncc2Cl)s1 | 18 | -3 | ? | -71% | -7% | ?
O=S(=O)(NCC(c1cccs1)S(=O)(=O)c1ccccc1)c1ccc(F)c(C(F)(F)F)c1 (stereo not drawn) | · | · | ? | -33% | · | ·
Oc1ccc(CN2CCCc3ccccc32)c2cccnc12 | -93* | 0 | ? | -27% | -15% | ?
CCOC(=O)CNC(c1ccccc1)c1cc(Br)ccc1NC(=O)OCC (stereo not drawn) | 9 | 16 | -12% | 3% | -1% | i
O=C(/C=C/c1ccc(Cl)cc1)c1cccnc1 | 6 | 0 | ? | -32% | ? | ?
CCNC(=O)N1CCN(/[N+]([O-])=N/Oc2ccc([N+](=O)[O-])cc2[N+](=O)[O-])CC1 | · | · | ? | -50% | · | ·
COc1cc2c(NC3CCN(C)CC3)nc(N3CCCCC3)nc2cc1OCCOCCN(C)C | · | · | -100% | -39% | · | ·
Cc1ccc(-n2cc(C(=O)c3cc(Cl)ccc3O)cc(C#N)c2=O)cc1 | -5 | 0 | ? | -50% | -18% | i
CCc1ccc2c(c1)C1(C(=O)N2)N2CCCC2C(C(=O)c2ccc3ccccc3c2)C12C(=O)Nc1ccccc12 (stereo not drawn) | -16 | 4 | 16µM* | 10µM* | ? | ?
CC(C)n1cnc2c(NCc3ccccc3)cc(N[C@H](C)CO)cc21 | -21 | -1 | ? | 0.63µM* | 1.1µM* | 0.89µM*
NC(=S)N/N=C/c1ccccc1OC(=O)/C=C/c1ccccc1 | ? | -93* | 7.1µM* | 4µM* | 1.8µM* | ?
O=C1NC[C@H](c2ccccc2)OC(=O)[C@H](Cc2ccc(F)cc2)CC/C=C/C[C@H]1CC(=O)N(CCO)Cc1ccccc1 | 1 | -11 | ? | · | 0% | ?
CC(C)C[C@H]1CNC(=S)N1CC1CCCN1C[C@H](CC(C)C)N1C[C@H](Cc2ccc(O)cc2)N(CC2CCCCCC2)C1=S (stereo partly drawn) | -3 | -14 | ? | -54% | ? | ?
CCCCNC1=CC(=O)C(=O)c2ccccc21 | -7 | · | 3.5µM* | 7.1µM* | · | ?
COC(=O)c1ccc(/C=C(\C#N)c2ccccn2)cc1 | -7 | 7 | 11% | -23% | 28% | ?
CC(C)=CCc1c2c(c3occ(-c4ccc(O)c(O)c4)c(=O)c3c1O)C=CC(C)(C)O2 | -28 | -1 | 10µM* | 8.9µM* | 22µM* | ?
CCC(=O)OC1(C(C)=O)CCC2C3CCC4=CC(=O)CCC4(C)C3CCC21C (stereo not drawn) | 9 | 31 | -19% | 9% | 20µM* | ?
